Sampled rows, rich in hits. Any-hit rate of the full collection: about 7.2%.
RE007 growth inh: less growth of the S. pombe RE007 Vpr strain. S. pombe RE007 Vpr strain, BacTiter-Glo ATP luminescence, 24 h. Potency, µM (top dose mostly 92.2 µM), inactives show at the highest dose activity change, negative = less growth, usual class: inhibitors. AID 651644. 360,000 compounds, 0.21% hits; active = well fitted falling curve with a large enough effect; inconclusive = small, poorly fitted or top-dose-only effect; inactive = no such curve, though single readings can be large or run the other way; note: nearly all actives have a fitted effect of over 50% in size
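Fission yeast strain RE007, carrying one chromosomally integrated HIV-1 vpr copy, was seeded at OD 0.01 in PMG+AL medium with 23 nL pinned compound. After 24 h at 30 °C and 99% humidity, viability was read by BacTiter-Glo luminescence.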
HCV inh: blocks hepatitis C virus. 340,000 compounds, 3.4% hits. Huh7.5.1 HCVcc-Cre infection, luciferase reporter, 44 h. Potency, µM (series often up to 41.8 µM), for inactives: at the top dose activity change, negative = inhibition, actives largely listed as inhibitors
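Infectious HCVcc-Cre (~0.5 moi) was added to cells just after compound, with cells seeded 4 h earlier at 1,000 per well. Luciferase activity after 44 h culture reported infection; substrate was incubated 15 min at room temperature before reading.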
MARV entry inh: blocks Marburg virus binding to or entry into cells; Marburg virus pseudotyped entry inhibition, cell reporter; Potency, µM (series often up to 37.8 µM), for inactives: at the highest dose activity change, negative = inhibition, usual class: inhibitors; 300,000 compounds, 1.8% hits; AID 540276; calls by dose curve; tested in HEK293 cells
Sm TGR block: blocks Schistosoma mansoni thioredoxin glutathione reductase; 360,000 compounds, 3% hits; purified TGR, DTNB reduction, TNB absorbance 405 nm; Potency, µM (top dose mostly 114 µM), inactives show at the highest dose activity change, negative = inhibition, usual class: inhibitors; Q962Y6; note: nearly all actives have a fitted effect of over 60% in size
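TGR 20 nM + NADPH 100 uM (dispensed conc.), cpd preinc 15 min RT; start with NADPH (500 uM addition) then DTNB (15 mM addition). Kinetic TNB absorbance, 405 nm filter. Four-parameter Hill fit across titration.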
FMDV antiviral: foot and mouth disease virus antiviral activity; FMDV antiviral cell-based qHTS; Potency, µM (doses to about 57.9 µM), for inactives: top-dose activity change, negative = inhibition, actives largely listed as inhibitors; 410,000 compounds, 1.2% hits; AID 1159524; calls by dose curve; tested in HEK293T cells; note: read-out not given here; nearly all actives have a fitted effect of over 45% in size
Lassa entry inh: blocks Lassa virus binding to or entry into cells. Lassa virus pseudotype entry inhibition, cell reporter. Potency, µM (top dose mostly 37.9 µM), without a hit: top-dose activity change, negative = inhibition, most hits filed as inhibitors. 300,000 compounds, 1.2% hits. AID 540256; calls by dose curve; tested in HEK293 cells; note: nearly all actives have a fitted effect of over 50% in size
* hit, by the source's call; ? = inconclusive; . = no result shown; [ ] = dose if it differs, or a comment. Unless noted, calls come from the whole dose curve; as a rule, active = well fitted curve in the direction sought with a large enough effect; inconclusive = small, poorly fitted or top-dose-only effect, or another doubt; inactive = no such curve, though single readings can be large; an effect the other way counts as inactive or inconclusive. % is set by controls: 0 for no effect and ±100 for the full control effect; potency is the fitted concentration of half-maximal effect.

SMILES	RE007 growth inh	HCV inh	MARV entry inh	Sm TGR block	FMDV antiviral	Lassa entry inh
CCC(O)CC(C(=O)NNc1ccccc1)C(=O)NNc1ccccc1 (stereo unspecified)	217.7%	-6.0%	2.51µM*	3.8%	-1.7%	?
Clc1ccccc1Nc1nc(-c2ccncc2)nc2ccccc12	-1.0%	7.08µM*	.	1.3%	?	.
COc1ccc(-c2[nH]nc3nc(-c4cc(Br)ccc4OC)cc(C(=O)O)c23)cc1	.	.	.	3.9%	-15.8%	3.8%[46.1 µM]
Cc1cc(-c2ccccc2)[nH]c(=O)c1C#N	5.4%	-5.7%	2.0%[46.1 µM]	-2.2%	4.3%	19.9%
Cc1ccc(-n2c(C)cc(C(=O)COC(=O)C3=NNC(=O)CC3)c2C)cc1	47.1%	5.9%	4.2%	-1.1%	-17.5%	13.1%
Cc1cc(C)c2c(NC(=S)NC(=O)c3ccccc3)nn(C)c2n1	-7.5%	-13.4%	26.6%[46.1 µM]	?	1.7%	22.6%
N#CC1=C(N)NC(SCC(=O)O)=C(C#N)C12CCCC2	13.5%	11.5%	-21.5%[46.1 µM]	-33.4%	-17.8%	-1.5%
O=C(N/N=C/c1ccc2c(c1)OCO2)c1cccc2ccccc12	-9.1%	-11.9%	3.16µM*	3.6%	29.5%	-16.7%[46.1 µM]
CCCn1c(SCC(=O)c2ccc3c(c2)NC(=O)CO3)nc2ccccc21	-1.8%	-23.4%	-1.7%	39.8µM*	-20.5%	-10.4%
O=C(O)c1ccc(N2CCc3ccccc32)c([N+](=O)[O-])c1	2.0%	6.3%	.	3.1%	-14.9%	.
O=C(Nc1cccc(C(F)(F)F)c1)c1cc2nc(-c3ccco3)cc(C(F)(F)Cl)n2n1	.	.	-10.2%[46.1 µM]	4.5%	-19.5%	?
COc1ccc(C(=O)NCc2ccc3c(c2)CCN3C(=O)c2ccccc2)cc1	.	.	.	3.2%	0.0%	?
CN(C)S(=O)(=O)c1cccc(NC(=S)Nc2cc(Cl)cc(Cl)c2)c1	0.7%	4.6%	-22.0%	?	-15.5%	2.2%
C#CCN(C[C@@H]1[C@@H](OC(=O)NCc2ccc(OC)c(OC)c2)[C@@H](OC(=O)NCc2ccc(OC)c(OC)c2)Cn2c(=O)ccc(=O)n21)S(=O)(=O)c1ccc(C)cc1	-13.8%	.	.	.	?	.
CC(OC(=O)c1c2c(nc3ccccc13)/C(=C\c1ccc3c(c1)OCO3)CCC2)C(=O)Nc1ccc(S(N)(=O)=O)cc1 (stereo unspecified)	.	?	?	-3.3%	30.5%	?
CCCCn1nnnc1C(c1ccccc1)N1CCc2ccccc2C1 (stereo unspecified)	-3.0%	.	.	.	6.4%	.
COCC(=O)Nc1cc(C(=O)N2CCN(C)C(c3ccccc3)C2)c2c(c1)nc(-c1ccncc1)n2C (stereo unspecified)	.	.	.	.	-6.5%	.
CN1CCCC(CC2c3ccccc3Sc3ccccc32)C1 (stereo unspecified)	5.9%[18.4 µM]	2.82µM*	.	-2.3%	39.8µM*	.
COC(=O)c1c(S(=O)(=O)N2CCOCC2)c(C)n(C)c1C	7.2%	3.8%	.	-9.0%	0.0%	.
Cc1ccc(CNC(=O)CCS(=O)(=O)c2cccc3nonc23)cc1	-0.8%	-2.2%	15.8%	25.1µM*	2.2%	-20.9%
O=C(O)c1cc(N2N=C(C(F)(F)F)/C(=C/C=C/c3ccco3)C2=O)ccc1Cl	-7.8%	-13.7%	?	10µM*	28.2µM*	-10.8%
Clc1ccc(CNc2ncnc3[nH]ncc23)cc1Cl	0.7%	-18.7%	3.98µM*	.	-20.9%	7.08µM*
C#CCOCCOCCOCCNc1nc(N2CCN(C(=O)[C@H](C(C)C)n3cc(CCO)nn3)CC2)nc(N2CCN(C(=O)[C@H](C)n3cc(CCCN=C(N)N)nn3)CC2)n1	7.9%	-6.3%[8.37 µM]	.	.	7.9%	.
COc1ccc(-c2csc(NC(=O)c3ccc(S(=O)(=O)N4CCc5ccccc5C4)cc3)n2)c(OC)c1	9.9%	?	?	1.8%	?	-1.7%
CCOc1ccc(C(=O)CCN2CCCCC2)cc1	35.5µM*	6.1%	-8.0%	0.316µM*	-18.3%	4.0%
Cn1nc([N+](=O)[O-])nc1Sc1nnc(-c2ccccc2)o1	2.2%	-29.6%	?	?	22.4µM*	-27.4%
